Bioassay records from PubChem.
Only some compounds are listed: those with a hit (about 1.2% of all), similar ones and a draw of the others.
RGS4-Gao reg: modulates binding of RGS4 to human Galphao; P09471; binding response (% of control), % at 10 µM; 0.33% of 220,000 active; Multiplexed bead flow cytometry; actives lie on both sides; in the data active means binding response below about 49% or above about 150%; inactive means in between;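 further: fluorescent Galphao activated with aluminum fluoride binding bead-coupled RGS4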
Target sequence (P09471 whole entry, looked up): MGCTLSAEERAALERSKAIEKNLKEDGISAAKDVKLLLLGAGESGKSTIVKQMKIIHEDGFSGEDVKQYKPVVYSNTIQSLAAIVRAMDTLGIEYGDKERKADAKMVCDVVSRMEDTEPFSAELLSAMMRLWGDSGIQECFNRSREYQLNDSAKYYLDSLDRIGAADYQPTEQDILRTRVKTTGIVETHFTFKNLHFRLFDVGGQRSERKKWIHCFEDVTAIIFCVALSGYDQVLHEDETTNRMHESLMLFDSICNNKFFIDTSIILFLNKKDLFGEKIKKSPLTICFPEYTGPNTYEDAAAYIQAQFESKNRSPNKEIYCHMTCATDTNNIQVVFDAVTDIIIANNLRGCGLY
RGS8-Gao: human RGS8-Galphao interaction regulation. multiplexed bead flow cytometry, RGS8-Galphao binding; actives lie on both sides. 0.34% of 220,000 active. response (percent of control binding), % at 10 µM. AID 1423; in the data active means response below about 60% or above about 140%; inactive means in between;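 further: Galphao activated as the GDP aluminium fluoride complex binding bead-coupled RGS8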
GSH bead fluor: GSH bead compound fluorescence profile | GSH beads flow cytometry, compound fluorescence 488/530 nm; active compounds read high | fluorescence (KMESF) at 10 µM | 0.25% of 190,000 active | AID 1776; in the data active means fluorescence above about 89;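 further: glutathione beads carrying GST-tagged Bcl family fusion proteins plus one bare bead set; values are compound well signal with DMSO vehicle wells as background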
Avidin bead fluor: avidin bead compound fluorescence profile; Avidin beads, compound fluorescence 488/530 nm, flow cytometry; active compounds read high; fluorescence (KMESF) at 10 µM; 0.38% of 220,000 active; AID 1775; in the data active means fluorescence above about 47
RGS16-Gao: regulators of human RGS16-Galphao interaction; O15492+P09471; bead-based flow cytometry RGS16-Galphao binding, fluorescence; actives lie on both sides; binding response (% of control), % at 10 µM; 0.38% of 220,000 active; AID 1441;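 further: Galphao activated by GDP with aluminum fluoride before binding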
Target sequence (O15492 whole entry, looked up): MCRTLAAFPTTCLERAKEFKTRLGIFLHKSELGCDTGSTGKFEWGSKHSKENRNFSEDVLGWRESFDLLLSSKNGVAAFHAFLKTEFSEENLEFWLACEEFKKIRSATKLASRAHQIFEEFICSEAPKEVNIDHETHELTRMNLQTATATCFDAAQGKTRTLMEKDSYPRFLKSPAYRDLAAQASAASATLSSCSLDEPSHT
Target sequence (P09471 whole entry, looked up): as the sequence (P09471 whole entry, looked up) above
RGS7-Gao: human RGS7-Galphao interaction regulation. binding response (% of control), % at 10 µM. P09471. 0.35% of 220,000 active. Multiplexed bead flow cytometry, RGS7-Galphao binding; actives lie on both sides; in the data active means binding response below about 49% or above about 150%; inconclusive means no clear call, values can overlap the other calls; inactive means in between;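 further: fluorescent Galphao held in activated GDP-AlF4 state binding bead-coupled RGS7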
RGS4-Gao HTS: modulates binding between human RGS4 and Galphao; shares compounds with RGS16-Gao; multiplexed bead flow cytometry, RGS–Galpha-o binding; RGS4–Galpha-o binding response, % at 10 µM; 99% of 1,600 active;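 further: fluorescently labeled Galpha-o bound to GDP with aluminium fluoride binding biotinylated RGS beads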
Avidin counter: counter-screen: compounds disrupting biotin binding to avidin beads | inhibition, % at 10 µM | 1,700 tested, under 10 active | shares compounds with RGS16-Gao | streptavidin beads, fluorescein-biotin binding, flow cytometry;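 active means inhibition above 50%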;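 further: median green fluorescence of gated singlet beads compared with DMSO control wells; 0% = DMSO wells and 100% = complete loss of bead fluorescence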
RGS8-Gao single: confirmation of regulators of human RGS8-Galphao interaction. 3% of 1,700 active. binding response (% of control), % at 10 µM. AID 1836. shares compounds with RGS16-Gao. bead-based flow cytometry RGS8-Galphao binding, fluorescence; actives lie on both sides; in the data active means binding response below about 72% or above about 130%; inactive means in between;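 further: Galphao activated as GDP AlF4 complex before binding bead RGS8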
RGS7-Gao confirm: confirmation of regulators of human RGS7-Galphao interaction. shares compounds with RGS16-Gao. response (percent of control binding), % at 10 µM. 7.8% of 1,700 active. bead-based flow cytometry RGS7-Galphao binding; actives lie on both sides; in the data active means response below about 75% or above about 130%; inactive means in between;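 further: fluorescent Galphao activated with GDP and aluminum fluoride binding bead-coupled RGS7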
RGS16-Gao single: RGS16-Galphao interaction regulation, single point confirmation | shares compounds with RGS16-Gao | bead-based flow cytometry, RGS16-Galphao binding; actives lie on both sides | response (% of control binding), % at 10 µM | 4% of 1,700 active | AID 1838; in the data active means response below about 74% or above about 130%; inactive means in between;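 further: Galphao activated as the GDP aluminium fluoride complex binding bead-coupled RGS16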
RGS4-Gao single: confirmation of regulators of human RGS4-Galphao interaction; shares compounds with RGS16-Gao; RGS4-Galphao binding, multiplexed bead flow cytometry; actives lie on both sides; binding response (% of control), % at 10 µM; 4% of 1,700 active; AID 1840; in the data active means binding response below about 74% or above about 130%; inactive means in between
RGS19-Gao conf: confirmation of regulators of human RGS19-Galphao interaction. 5% of 1,700 active. bead-based flow cytometry RGS19-Galphao binding; actives lie on both sides. response (percent of control binding), % at 10 µM. shares compounds with RGS16-Gao; in the data active means response below about 50% or above about 160%; inactive means in between;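 further: 100% = no compound control and 0% = blank background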
Active calls of the source: *; u = inconclusive; x = no result shown; [ ] = another dose, or the depositor's remark. Unless noted, how the calls were made is not given here.

SMILES | RGS4-Gao reg | RGS8-Gao | GSH bead fluor | Avidin bead fluor | RGS16-Gao | RGS7-Gao | Avidin counter | RGS8-Gao single | RGS7-Gao confirm | RGS16-Gao single | RGS4-Gao single | RGS19-Gao conf | others
Cc1cc(/C=N/Nc2nc(N3CCOCC3)nc(N3CCOCC3)n2)c(C)n1-c1ccccc1 | 26.5* | 7.9* | 21 | 58* | 28.1 | 50.8 | 0.0 | 100.4 | 101.2 | 100.7 | 100.9 | 112.9
CC(=O)c1cccc(NC(=S)NCCCCc2ccccc2)c1 | 98.9 | 102.2 | 11 | 25 | 100.7 | 99.4 | x | x | x | x | x | x
CCOC(=O)C(=Cc1ccc(-n2ccnc2)cc1)C(=O)OCC | 4.6* | 6.7* | 10 | -2 | -2.5* | u | -1.9 | 100.0 | 105.2 | 100.4 | 103.3 | 94.1
COc1ccc(C2=[N+](C)CCn3cccc32)c(OC)c1 | 159.7*[activator] | 124.1 | 10 | 16 | 204.5*[activator] | 142.2 | -0.1 | 108.7 | 119.1 | 117.1 | 115.4 | 111.2
Clc1ccc(-c2csc3ncnc(Cl)c23)cc1 | 104.7 | 101.8 | 15 | 16 | 104.2 | 102.8 | x | x | x | x | x | x
CCCCN(C)CCNC(=O)c1ccc(Cn2c(=S)[nH]c3ccc(Br)cc3c2=O)cc1 | 106.6 | 103.4 | 25 | 10 | 105.9 | 104.1 | x | x | x | x | x | x
CC(C)n1c(-c2cccnc2)nc2cnccc21 | 122.4 | 140.2*[activator] | 17 | 32 | 214.1 | 121.5 | x | x | x | x | x | x | RGS4-Gao HTS=122.4*
CNC(=O)c1c(NC(=O)c2cccc(N3C(=O)CCC3=O)c2)sc2c1CCC2 | -2.7* | 3.9* | x | -1 | -3.7* | u | -1.4 | 97.6 | 101.0 | 101.4 | 103.3 | 99.9
CC(NC(=O)c1sc2cc([N+](=O)[O-])ccc2c1Cl)C(C)(C)C (stereo unspecified) | 98.3 | 79.7 | 10 | 2 | 15.2* | 98.4 | 1.0 | 64.8* | 113.0 | 40.8* | 88.7 | 15.9* | RGS4-Gao HTS=98.3*
Cc1cccc(NC(=O)CCN2CCOCC2)c1 | 100.7 | 101.2 | 8 | 18 | 96.8 | 96.9 | x | x | x | x | x | x
Cc1ccccc1N=C(NOCc1ccc(Cl)cc1Cl)c1nonc1N | x | x | 37 | x | x | x | 2.2 | 96.2 | 95.0 | 93.9 | 96.3 | 103.1
CCCCOc1ccc(-c2nc(=S)[nH][nH]2)cc1 | 92.5 | x | 39 | 4 | 92.0 | 99.3 | 0.0 | 90.8 | 104.5 | 92.7 | 101.0 | 97.8
O=C(C1=C[C@H](c2ccccc2)C[C@H](OCc2ccc(CO)cc2)O1)N1CCCCCCC1 | 104.9 | 103.3 | 16 | 5 | 104.2 | 103.6 | x | x | x | x | x | x
CCOC(=O)C(NCCCO)c1ccccc1 (stereo unspecified) | x | x | 43 | x | x | x | 2.1 | 109.3 | 88.9 | 109.3 | 97.5 | 55.5
O=C(O)c1cccc(Cn2c(Cl)c(/C=N/NC(=O)c3cc4ccccc4cc3O)sc2=O)c1 | 99.3 | 103.0 | x | 9 | 103.5 | u | x | x | x | x | x | x
CNc1ncnc2sc(-c3ccccc3)cc12 | 24.4* | 15.8* | 11 | 0 | 13.5* | 11.2* | 1.8 | 104.3 | 102.9 | 104.4 | 101.6 | 98.5
CN1CCN(C(CNS(=O)(=O)c2ccc(Cl)cc2)c2cccnc2)CC1 (stereo unspecified) | 109.6 | 111.5 | 33 | 130* | 163.6 | 157.1*[activator] | -1.3 | 98.5 | 94.5 | 96.5 | 95.5 | 90.4 | RGS4-Gao HTS=109.6*
O=C(O)C[C@@H]1C(=O)O[C@@H]2C(COC(=O)c3cc(O)c(O)c(O)c3)O[C@@H](OC(=O)c3cc(O)c(O)c(O)c3)[C@@H](OC(=O)c3cc(O)c(O)c4c3[C@H]1[C@H](O)C(=O)O4)[C@H]2OC(=O)c1cc(O)c(O)c(O)c1 (stereo partly specified) | 2.5* | 38.1* | x | 6 | 42.6 | u | -0.4 | 39.0* | -11.7* | 38.6* | -0.5* | 41.7*
O=C(C1CCCCC1)N1CCN(c2ccnc3cc(Cl)ccc23)CC1 | 85.2 | 94.2 | x | 4 | 89.5 | u | x | x | x | x | x | x
CCOC(=O)c1c(C)[nH]c(C)c1C(=O)CSc1nc2ccccc2c(=O)n1-c1ccc(CC)cc1 | 99.5 | 102.6 | 9 | 4 | 108.3 | 99.2 | x | x | x | x | x | x
COc1ccc(C(=O)Cc2ccc(OC)c(OC)c2)cc1 | x | x | 37 | x | x | x | -0.7 | 101.0 | 98.5 | 104.2 | 101.3 | 106.8
CC(C)CCN1CCN(Cc2nc3c(s2)CCCC3)CC1CCO (stereo unspecified) | 40.3* | 37.5* | 13 | 2 | 30.0 | 27.4* | -0.7 | 114.8 | 110.0 | 117.0 | 103.2 | 104.5
COc1ccc(-c2[nH]nc3c2C(c2ccccc2OC(=O)N2CCOCC2)C(C#N)=C(N)O3)cc1 (stereo unspecified) | 96.0 | 97.3 | 36 | 7 | 88.4 | 94.9 | x | x | x | x | x | x
Cc1c(NS(=O)(=O)N2CCCC2)c(=O)n(-c2ccccc2)n1C | 97.3 | 101.3 | 48 | 7 | 95.6 | 102.1 | x | x | x | x | x | x
CNC(=O)C1CC(=O)N(CCCc2ccccc2)C(=Nc2ccccc2)S1 (stereo unspecified) | 94.0 | 87.3 | 47 | 3 | 22.4* | 92.4 | 1.3 | 102.3 | 100.6 | 103.7 | 98.5 | 120.2 | RGS4-Gao HTS=94.0*
SMILES | RGS4-Gao reg | RGS8-Gao | GSH bead fluor | Avidin bead fluor | RGS16-Gao | RGS7-Gao | Avidin counter | RGS8-Gao single | RGS7-Gao confirm | RGS16-Gao single | RGS4-Gao single | RGS19-Gao conf | others
O=C(COC(=O)c1ccc2[nH]c3c(c2c1)CCCC3)Nc1ccccc1Cl | 102.6 | 99.9 | 15 | 10 | 102.5 | 108.3 | x | x | x | x | x | x
COCCCNC(=O)c1ccc(CS(=O)(=O)c2ccc(OC)cc2)o1 | 99.9 | 101.6 | 14 | 24 | 100.7 | 100.6 | x | x | x | x | x | x
Cc1ccc(N2C(N)=C(C#N)C(c3cccs3)C3=C2CC(C)(C)CC3=O)cc1 (stereo unspecified) | 197.0*[activator] | 117.4 | 5 | 36 | 197.2*[activator] | 121.0 | 0.2 | 106.3 | 107.7 | 106.5 | 104.0 | 104.6
COCCn1c(C)cc(/C=C2/SC(=O)N(C(C)C(=O)OC)C2=O)c1C (stereo unspecified) | 221.6*[activator] | 107.1 | x | 129* | 224.9*[activator] | u | 1.3 | 100.2 | 96.5 | 97.2 | 97.5 | 90.9
CCCCCCOc1ccc(N2C(=O)CC(N3CCN(CCN=CC4C(=O)CC(C)(C)CC4=O)CC3)C2=O)cc1 (stereo unspecified) | 121.5 | 97.4 | 14 | 85* | 102.5 | 157.8*[activator] | -1.6 | 98.8 | 96.9 | 98.3 | 98.5 | 93.6 | RGS4-Gao HTS=121.5*
CC(C)(C)OC(=O)N[C@@H](Cc1ccccc1)c1nnc(S(=O)(=O)Cc2ccccc2)o1 | 97.8 | 94.2 | 9 | 8 | 92.7 | 100.9 | x | x | x | x | x | x
